Screen size: about 1,400 compounds; about 1,000 (71%) were called active. Not shown: some 12% with an inconclusive outcome. The call rests on the fitted dose curve; in most records, active means well fitted inhibition curve with a large enough effect; inconclusive means small, poorly fitted or top-dose-only effect; inactive means no such curve, though single readings can be large or run the other way. So high a share suggests a set chosen from earlier hits. Only a sample is shown. The source holds several records for some structures; these can differ, active in one and inactive in another.
On the % scale 0 is the no-effect control and ±100 the full control effect; potency means the concentration at half of the fitted maximal effect.

A short description of the assay: Nrf2 qHTS screen for inhibitors: Nrf2 A549 ARE-Fluc Confirmation Assay for Hit Validation. Further: nearly all actives have a fitted effect of over 65% in size. The settings on record: A549 ARE-firefly luciferase reporter, luminescence; series mostly up to 46.1 µM; activity change, negative = inhibition: at the top concentration. The text has this:
Nrf2 is a transcription factor that maintains cellular redox homoestasis and protects cells from xenobiotics. Nrf2 binds to the antioxidant response element (ARE) to induce gene expression of a broad spectrum of genes that encode for antioxidants. […] Finding a small molecule that act as an inhibitor of Nrf2 function would represent a novel therapeutic target that could lead to improvement in survival of patients undergoing chemo- and/or radio- therapy.
In collaboration with the Biswal laboratory, a cell based, luminescence assay (BugLite) was developed to detect the Nrf2 activity using the A549 ARE_Fluc cells (AID 493153). This assay was coupled with a fluorescence based (CellTiter Fluor) cytotoxicity assay to identify and exclude toxic compounds. This coupled assay was used to evaluate selected compounds for hit validation. The data herein is the result of the BugLite assay where decrease in luminescence signal = inhibition of Nrf2 activation. Inhibition is the desired outcome for this assay.
NIH Chemical Genomics Center [NCGC]
NIH Molecular Libraries Probe Centers Network [MLPCN]
Assay Submitter (PI): Shyam Biswal, Johns Hopkins University
[1] Shibata T., et al., Genetic alteration of Keap1 confers constitutive Nrf2 activation and resistance to chemotherapy in gallbladder cancer. Gastroenterology, 2008.
[2] Sjoblom T., et al., The consensus coding sequences of human breast and colorectal cancers. Science, 2006.
Five uL of cell suspension was dispensed into 1536-well white TC-treated plate using the Kalypsys dispenser to achieve a density of 5000 cells/well in all columns except column 1. The plates were incubated at 37deg C at 5% CO2 for 2 hours before 23 nL of compounds were added with the Kalypsys pin tool equipped with a 1,536-pin array. The control compounds Budesonide and Staurosporine were added at a concentration of 2mM. Budesonide was also added as a 1:10 titration, starting at 200uM, to achieve the dose-response control signal. The plates were incubated for 18-24 hour at 37deg C, 5% CO2 followed by a 5ul addition of 5% FBS OPTI-MEM growing media in column 1 as negative control. One microliter of 5x CellTiter Fluor (Promega) was added to each well and the assay plates were incubated at 37deg C, 5% CO2 for 30 minutes. The fluorescence signal was read using the PerkinElmer ViewLux plate reader (Ex = 405 nm /Em = 525 nm) for a 3 second exposure. After the signal was taken, 3 uL of 3x BugLite was dispensed into all wells. The plates were then incubated at room temperature for 15 minutes. A second ViewLux read (40 sec exposure) was performed to detect the luminescence signal. Cytotoxicity was assessed through the first fluorescent read while biochemical activity against Nrf2 was measured in the luminescent read. The data was normalized to the positive and negative controls.
Background: qHTS replaces the single test concentration by a dilution series.
Consider `Cc1oc2c(F)c(F)c(F)c(F)c2c1S(=O)(=O)Nc1cccc(C(F)(F)F)c1`, for which the Potency was 14.6 µM (active).

In the case of `Cc1ccc(S(=O)(=O)N2C[C@@H]3CCCC[C@@H]3[C@@H](C)[C@H]2c2cn(Cc3ccccc3)c3ccc(F)cc23)cc1`, the Potency is 5.17 µM (active).

Turning to `O/N=C(\C[n+]1ccccc1)c1ccc(Br)cc1`, the Potency was 6.51 µM (active).

Regarding `COc1ccc(CC(=O)Nc2nc(-c3ccc(F)c(F)c3)cs2)cc1OC`, the Potency was 5.8 µM (active).

Take `Brc1c(CSc2nncc3ccccc23)nc2ccccn12`: the Potency was 6.51 µM (active).

Consider `C[n+]1ccc(/C=C/c2c[nH]c3ccccc23)cc1`, for which the Potency was 1.46 µM (active).

With `Cc1csc[n+]1CCC1CCCCC1`, the Potency was 9.2 µM (active).

With `CCCOc1ccc(C(=O)Nc2ccc3oc(-c4cccc(Cl)c4Cl)nc3c2)cc1`, the Potency is 16.4 µM (active).

On to `O=C(CSc1nnc2c(n1)[nH]c1ccccc12)NC1CCCCC1`, for which the Potency was 2.31 µM (active).

For `CC(=NNC(=S)N1CCCCCC1)c1ccccn1`, the Potency is 2.59 µM (active).

`CCOC(=O)c1cnc(-n2nc(C)cc2C)nc1NNc1cc(C)nc(-c2ccccc2)n1`: the Potency is 5.17 µM (active).

For the compound `CC(=O)Nc1ccc(Nc2c3ccccc3nc3ccccc23)cc1`, the Potency is 1.64 µM (active).

On to `CC(=O)N1c2ccc(S(=O)(=O)N3CCCC(C(=O)NCc4ccc(Cl)cc4)C3)cc2CC1C` (stereo unspecified), for which the Potency was 7.31 µM (active).

On to `O=C(CCC(=O)N1CCN(S(=O)(=O)c2ccc(Cl)cc2)CC1)NCc1cccc(C(F)(F)F)c1`, for which the Potency was 8.2 µM (active).

Consider `Cc1ccc(NC(=O)C2CC(=O)N(c3ccc4c(c3)OCCO4)C2)cc1S(=O)(=O)N1CCCCCC1` (stereo unspecified), for which the Potency was 20.6 µM (active).

Consider `CCCN(c1ccc(C(C)C)cc1)S(=O)(=O)c1c(C)[nH]c(=O)[nH]c1=O`, for which the “activity change, negative = inhibition” value was 5.41% (inactive).

For `COc1ccc(CCNC(=O)c2ccc(CS(=O)(=O)c3ccc(Br)cc3)o2)cc1OC`, the Potency was 14.6 µM (active).

As for `O=C(CC(O)(C(F)(F)F)C(F)(F)F)Nc1ccc(Cl)c(Cl)c1`, the Potency is 2.59 µM (active).

As to `OCCCNc1nccc(-c2cc(Nc3cccc(Cl)c3)ncn2)n1`, the Potency is 1.46 µM (active).

For `O=C(CN1C(=O)c2ccccc2S1(=O)=O)N1CCc2ccccc21`, the Potency was 3.66 µM (active).

For `O=C(Nc1ccc(Br)cn1)C1CCN(S(=O)(=O)c2cccs2)CC1`, the Potency was 5.8 µM (active).

On to `CC(=O)N1c2ccc(S(=O)(=O)N3CCCC(C(=O)Nc4cccc(Cl)c4)C3)cc2CC1C` (stereo unspecified), for which the Potency is 11.6 µM (active).

Consider `N#CC(C#N)=CN=c1ccn(Cc2ccc(Cl)cc2Cl)cc1`, for which the Potency is 4.11 µM (active).

`Cc1ccc(NS(=O)(=O)c2cccs2)cc1S(=O)(=O)N1CCCCCC1`: the “activity change, negative = inhibition” value was -14.2% (inactive).

For `CCCCNc1nc2c(c(=O)n(C)c(=O)n2C)n1Cc1cccc(OC)c1`, the Potency is 9.2 µM (active).

For the compound `CC(C)(C)c1ccc(Oc2ccc(N)cc2)cc1`, the Potency was 5.17 µM (active).

Take `c1ccc(C(=NNc2nc3ccccc3s2)c2ccccn2)cc1`: the Potency is 11.6 µM (active).

Consider `CCCCCCCCn1c2c(c(=N)c3c1CCC3)CCCC2`, for which the Potency is 6.51 µM (active).

For the compound `Cn1nccc1C(=O)NC1CCCc2c1cnn2-c1ccc(F)cc1F` (stereo unspecified), the Potency is 2.59 µM (active).

Turning to `CCNS(=O)(=O)c1ccc(CCC(=O)N2CCN(c3cc(Cl)ccc3C)CC2)cc1`, the Potency is 23.1 µM (active).

As to `CC1(C)CC(N2CCN(C(c3ccccc3)c3ccccc3)CC2)=CC(=[N+]2CCCCC2)C1`, the Potency is 4.61 µM (active).

Consider `CCC(C)N1C(=O)S/C(=C/c2ccc(Sc3nc4ccccc4[nH]3)o2)C1=O` (stereo unspecified), for which the Potency was 20.6 µM (active).

For `Cc1cccc(N2CCN(C(=O)CCS(=O)(=O)c3ccc4c(c3)NC(=O)C(C)S4)CC2)c1C` (stereo unspecified), the Potency was 18.4 µM (active).

Regarding `COc1ccc(C(=O)C[n+]2ccc(N)c(C)c2C)cc1`, the Potency is 6.51 µM (active).

Consider `COCCn1c(SCC(=O)Nc2ccccc2F)nc2c(c1=O)SCC2`, for which the “activity change, negative = inhibition” value is 18.2% (inactive).

For the compound `COc1ccc(CCNc2cc(N3CCN(C(=O)c4ccccc4OC)CC3)ccc2[N+](=O)[O-])cc1OC`, the Potency was 4.11 µM (active).

In the case of `COc1ccc(OC)c(Cc2cnc3nc(N)nc(N)c3c2C)c1`, the Potency was 9.2 µM (active).

With `CC1CCN(S(=O)(=O)c2ccc(NC(=O)C3CC(=O)N(c4ccccc4)C3)cc2)CC1` (stereo unspecified), the “activity change, negative = inhibition” value was -10.1% (inactive).

Turning to `Cc1c(Cl)cccc1NC(=O)Cn1cc(C(=O)c2cccs2)c2ccccc21`, the Potency was 5.8 µM (active).

Turning to `Cc1ccc(S(=O)(=O)N2CCN(c3ncnc4ccccc34)CC2)cc1`, the Potency was 7.31 µM (active).

Regarding `O=C1C=C(c2ccnc3cc(Cl)ccc23)C[C@@H](c2ccc3c(c2)OCO3)C1`, the Potency is 7.31 µM (active).

Consider `CCCOc1ccc(Cc2c(Cl)nc(SC)nc2NC)cc1`, for which the Potency is 6.51 µM (active).

`COc1cccc(-c2nnc(NC(=O)c3ccc(S(=O)(=O)N(CC(C)C)CC(C)C)cc3)o2)c1`: the Potency is 2.59 µM (active).

`CC(=O)N1CCCc2cc(S(=O)(=O)N3CCCC(C(=O)N4CCN(c5cccc(Cl)c5)CC4)C3)ccc21` (stereo unspecified): the Potency is 7.31 µM (active).

For `O=C(Nc1ccncc1)c1c(F)cccc1F`, the Potency was 10.3 µM (active).

`CCC(C)(C)c1ccc(Oc2ccc(NC(=O)COC(=O)C3=COCCO3)cc2)cc1`: the Potency was 10.3 µM (active).

For `CC1(C)O[C@@H]2CC3C4C[C@H](F)C5=CC(=O)C=CC5(C)C4C(O)CC3(C)[C@]2(C(=O)CO)O1` (stereo partly specified), the Potency was 0.0082 µM (active).

In the case of `CC(C)Cn1c(N)c(C(=O)COC(=O)CN2C(=O)C3CC=CCC3C2=O)c(=O)n(C)c1=O` (stereo unspecified), the Potency was 5.8 µM (active).

As to `CC(C)(C)n1ncc2c(=O)n(Cc3ccc(C(=O)c4ccccc4)cc3)cnc21`, the Potency was 1.3 µM (active).

As to `CN(Cc1cccnc1)C(=O)c1cc(COc2ccc3ncccc3c2)on1`, the Potency is 5.8 µM (active).

With `O=c1[nH]c(SCc2cccc(F)c2)nc2ccccc12`, the “activity change, negative = inhibition” value is -10.1% (inactive).

(Values after PubChem BioAssay AID720524 (National Center for Advancing Translational Sciences (NCATS), 2013).)
